Measurements taken from PubChem BioAssay (Tox21).
Records with an inconclusive call do not appear. Where a call stands in place of a potency, no number is given. Values without a mark were called inactive. Calls of active or inactive are those of the source. Calls come from the whole dose curve; as a rule, active = well fitted cell-killing curve with a large enough effect in the repeat runs; inconclusive = weak or mixed curves; inactive = flat fitted curve, though single readings scatter.

Assay: qHTS RealTime-Glo MT Cell Viability Assay in HepG2 cells - 8 hour (AID 1224873); note: nearly all actives have a fitted effect of over 55% in size
Conditions: RealTime-Glo luminescence; series mostly up to 76.8 µM
Description: National Center for Advancing Translational Sciences [NCATS]
NIH Chemical Genomics Center [NCGC]
U.S. Environmental Protection Agency [EPA]
National Institutes of Environmental Health Sciences [NIEHS]
National Toxicology Program [NTP]
U.S. Food and Drug Administration [FDA]
Measure of cell viability is critical in the cell-base assay. Analysis of cell viability is necessary for the characterization of cell responses to cytotoxic drugs and environmental stress. A RealTime-Glo MT Cell Viability Assay to monitor cell viability in real time of continues cell culture during 40 hours of compound treatment was used to screen Tox21 10K library compounds in HepG2 cells. The RealTime-Glo MT Cell Viability Assay is a nonlytic, homogeneous, bioluminescent method to measure cell viability in real time using a simple, plate-based method. The assay involves adding NanoLuc luciferase and a cell-permeant prosubstrate to cells in culture. Viable cells reduce the proprietary prosubstrate to generate a substrate for NanoLuc luciferase. This substrate diffuses from cells into the surrounding culture medium, where it is rapidly used by the NanoLuc Enzyme to produce a luminescent signal. The signal correlates with the number of viable cells, making the assay well suited for cytotoxicity studies.
Tox21 Assay Protocol Summary:
The mixture of HepG2 cell suspension and reagents were dispensed at 600cells/6 ul/well in 1536-well tissue culture treated black solid bottom plates using a Multidrop dispenser. After the assay plates were incubated at a 37 C/5% CO2 incubator for 5 hours, 23 nL of compounds dissolved in DMSO, positive and negative controls was transferred to the assay plate by a pintool work station. The plates were incubated at 37 C for 40 hours. The luminescence intensity were measured at 0h, 8h, 16h, 24h, 32h and 40h time points using ViewLux plate reader during compound treatment.
For `c1ccc(OCc2ccc(CCCN3CCOCC3)cc2)cc1`, the Potency was “inactive”.
In the case of `CCCc1ccccc1`, the Potency is reported as “inactive”.
In the case of `CCCCCCCCCC=O`, the Potency is reported as “inactive”.
In the case of `CC(=O)O[C@@H]1C(=O)O[C@@H]2[C@H]1OC(=O)[C@@H]2OC(C)=O`, the Potency is reported as “inactive”.
With `CCCCCOC(=O)c1ccc(O)cc1` the Potency was “inactive”.
With `COC(=O)C(C)=O` the Potency was “inactive”.
For `C1=Cc2ccccc2C1`, the Potency was “inactive”.
In the case of `Cl/C(=C\n1cncn1)c1ccc(Cl)cc1Cl`, the Potency is reported as “inactive”.
For `O=C=NC1CCC(CC2CCC(N=C=O)CC2)CC1` (stereo not given), the Potency was “inactive”.
For `CC(C)c1ccc2c(C(C)C)cc(C(C)C)c(S(=O)(=O)O)c2c1`, the Potency was “inactive”.
For `CC(C)c1ccccc1C(C)C`, the Potency was “inactive”.
With `Cc1ccc2c(ccc3ccccc32)c1` the Potency was “inactive”.
With `CN(C(=O)CCCOc1ccc2[nH]c(=O)ccc2c1)C1CCCCC1` the Potency was “inactive”.
With `Nc1nc(CC(=O)O)cs1` the Potency was “inactive”.
For `Cc1cc(C)c(S(=O)(=O)O)cc1N=Nc1cc(S(=O)(=O)O)c2ccccc2c1O`, the Potency was “inactive”.
For `O=C(O)c1cn(C2CC2)c2cc(Cl)c(F)cc2c1=O`, the Potency was “inactive”.
With `CCN(CC)C(C)=O` the Potency was “inactive”.
For `O=C(O)/C=C/c1cnc[nH]1`, the Potency was “inactive”.
With `CCCCCc1ccc(N)cc1` the Potency was “inactive”.
In the case of `O=C(O)Cc1sc(-c2ccccc2)nc1-c1ccc(Cl)cc1`, the Potency is reported as “inactive”.
In the case of `CC(C)=CCCC(C)CC=O` (stereo not given), the Potency is reported as “inactive”.
With `COc1ccc(OC)c(OC)c1` the Potency was “inactive”.
With `c1ccc(CNCc2ccccc2)cc1` the Potency was “inactive”.
In the case of `Cc1ccc(C)o1`, the Potency is reported as “inactive”.
For `CCCOc1ccc2nc(NC(=O)OC)[nH]c2c1`, the Potency was “inactive”.
For `CCCCCCCCCCCCCCCCCBr`, the viability change, negative = cytotoxic was -6.16% [at 15.8 µM].
For `C=C(C)C(=O)OCCOc1ccccc1`, the Potency was “inactive”.
For `SC1CCCC1`, the Potency was “inactive”.
For `CC(CN)CCCN` (stereo not given), the Potency was “inactive”.
In the case of `Cn1c(NCCN(CCO)CCCc2ccc([N+](=O)[O-])cc2)cc(=O)n(C)c1=O`, the Potency is reported as “inactive”.
With `CN(C)C/C=C(/c1ccc(Br)cc1)c1cccnc1` the Potency was “inactive”.
With `COc1ccccc1OC(=O)Oc1ccccc1OC` the Potency was “inactive”.
With `CC(C)NCC(O)COc1ccc(CC(N)=O)cc1` (stereo not given) the Potency was “inactive”.
In the case of `N#Cc1cc2ccccc2c2ccccc12`, the Potency is reported as “inactive”.
For `CC(=O)/C(C)=C/C1C(C)=CCCC1(C)C` (stereo not given), the Potency was “inactive”.
With `CC(C)(C)c1ccc(OCC2CO2)cc1` (stereo not given) the Potency was “inactive”.
With `Nc1nc(N)c(-c2ccccc2)s1` the Potency was “inactive”.
For `CCCCOC(O)CC` (stereo not given), the Potency was “inactive”.
With `O=C(Nc1ccccc1)OCC(CN1CCCCC1)OC(=O)Nc1ccccc1` (stereo not given) the Potency was “inactive”.
In the case of `Cc1cccc(Oc2ccccc2)c1`, the Potency is reported as “inactive”.
